KCNQ2 enhance – potentiators of rat KCNQ2 potassium channel; 310,000 compounds, 0.54% hits; B-score at 10 µM; CHO-K1 KCNQ2, FluxOR thallium flux fluorescence; active compounds read high; O88943; AID 2239;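 active = fluorescence ratio B-score at least 3 SD of library B-scores, with initial fluorescence B-score within 3 of them, cut at about 5.3 in these data; same plate scores as AID 2156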;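 also: B-score of peak minus minimum over baseline fluorescence ratio after K+ and Tl+ stimulus; positive B-score means potentiation of KCNQ2 with more thallium influx and brighter signal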
KCNQ2 inh – inhibitors of rat KCNQ2 potassium channel; CHO-K1 KCNQ2, FluxOR thallium flux, 20 min; active compounds read low; B-score at 10 µM; 310,000 compounds, 1.1% hits;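 active = fluorescence ratio B-score at most minus 3 library SDs, with starting brightness B-score within 2 library SDs, cut at about -5.5 in these data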
Numbers without * were called inactive; i = inactive; . = no result given. Rows were chosen to be rich in hits. Some 1.6% of all compounds tested hit in one or more screens of this group.

SMILES	KCNQ2 enhance	KCNQ2 inh
CCN1C(=O)[C@H]2[C@@H](c3ccc(-c4ccc(OC)cc4)c(OC)c3)N3CCCC[C@@]3(C(=O)OC)[C@H]2C1=O	.	i
CN(/N=C/c1cc(Cl)cc(Cl)c1O)c1c(Cl)cccc1[N+](=O)[O-]	.	i
CC1CCN(C(=S)NC(=O)c2cccc([N+](=O)[O-])c2)CC1	2.8	i
Cc1ccc(NC(=O)CCSc2nnc(C)o2)cc1	1.6	i
COc1ccccc1CCN1CCCC(CN(C)Cc2ccc(OCCO)cc2)C1 (centres undefined)	.	i
CCCc1cc(C(=O)NC2CCCCC2)no1	1.1	i
COc1ccc2cc(C(=O)N3CCN(c4cccc(C)c4C)CC3)[nH]c2c1	-6.2	-6.2*
COC(=O)c1ccccc1-n1c(C)nc(=O)c(-c2ccccc2)c1C	.	i
C/C(=C\c1ccccc1)C(=O)N1CCN(c2cccc(C(F)(F)F)c2)CC1	-6.2	-6.2*
O=C(COc1coc(CN2CCN(Cc3ccccc3)CC2)cc1=O)Nc1ccccc1	0.19	i
Cn1c2ccccc2c2cc(/C=N/NC(=O)c3cc(O)ccc3O)ccc21	-7.2	-7.2*
O=C(CP(=O)(c1ccccc1)c1ccccc1)Nc1nc2ccc(Cl)cc2s1	.	i
COc1ccc(CN(Cc2ccccn2)C(=O)CN2C(=O)COc3ccccc32)cc1	0.38	i
CCC1(c2ccc(Cl)cc2)NC(=S)N(c2ccc(C)cc2)N1 (centres undefined)	17*	i
O=C(c1ccc(Cl)cc1)N(Cc1ccccc1F)N1C(=O)CCCC1=O	.	i
Clc1cccc(N/N=C(\Cc2nc3ccccc3[nH]2)c2ccccc2)c1	-6.3	-6.3*
O=c1cc(Cl)[nH]c(=O)n1Cc1ccccc1	1.1	i
COc1ccc(Cl)cc1N(CC(=O)NC(C)(C)C)S(=O)(=O)c1ccc(C)c([N+](=O)[O-])c1	.	i
CCN=C(NCC)SC1CC(=O)N(c2cccc(OCC)c2)C1=O (centres undefined)	-6.2	-6.2*
O=C1CSC(c2cccnc2)N1C1CCCCC1 (centres undefined)	0.39	i
O=c1c2c(-c3cccs3)csc2ncn1/N=C/c1ccc(OC(F)F)cc1	-7.4	-7.4*
CS(=O)(=O)Nc1cccc(-c2cnc3ccccc3n2)c1	2.1	i
COc1ccc2cc(C(=O)N3CCN(c4ccccc4OC)CC3)[nH]c2c1	.	i
COc1ccc(C2CC(c3ccccc3)=NN2C(=O)COC(=O)C2(C)CC2(Cl)Cl)cc1 (centres undefined)	.	i
c1ccc2c(c1)CCN(c1ncnc3c1[nH]c1ccccc13)C2	.	i
SMILES	KCNQ2 enhance	KCNQ2 inh
Cc1cc(/C=C2\SC(=S)NC2=O)cc(C)c1O	0.89	i
CC(C)OC(=O)c1ccc(N)cc1	0.02	i
Cc1cccc(C)c1NC(=O)CN(C)C(=O)c1cccc(NS(=O)(=O)c2ccccc2)c1	.	i
O=C(OCc1nnc(-c2ccccc2)o1)c1cn(-c2ccccc2)nc1-c1ccccc1	-6.2	-6.2*
Cc1ccc(NC(=O)CN(c2ccc(Cl)cc2)S(=O)(=O)c2cc([N+](=O)[O-])ccc2Cl)c(C)c1	-7.9	-7.9*
O=C(O)C1CCC(Cn2c(SCc3cc(=O)n4cc(Cl)ccc4n3)nc3ccsc3c2=O)CC1 (centres undefined)	.	i
O=C(Nc1ccc(F)cc1F)c1sccc1SCc1cccc(C(F)(F)F)c1	-5.9	-5.9*
C[C@H]1[C@H](C)CC[C@]2(C(=O)O)CC[C@]3(C)C(=CC[C@@H]4[C@@]5(C)C[C@@H](O)[C@H](O)C(C)(C)[C@@H]5CC[C@]43C)[C@H]12	0.58	i
CN1CCN(S(=O)(=O)c2cccc(C(=O)Nc3ccccc3N3CCOCC3)c2)CC1	0.44	i
CCOC(=O)C(=O)Nc1nc(-c2ccccc2)c(-c2ccccc2)o1	.	i
CCCC(=O)Nc1ccccc1NC(=O)c1ccc(OC)cc1	0.14	i
COc1ccccc1CN(C)C(=O)c1sccc1-c1ccccc1	-6.5	-6.5*
COc1ccc(C(CCNCc2ccc(F)cc2)c2ccc(F)cc2)cc1 (centres undefined)	-7.2	-7.2*
N#CC1(NC(=O)COC(=O)c2ccccc2SCC(=O)N2CCCC2)CCCCC1	0.66	i
CCCCOC(=O)c1ccc(NC(=S)NC(=O)c2c(Br)c(C)nn2C)cc1	9.6*	i
CCN(CC)CC(=O)N1c2ccccc2Sc2ccccc21	0.08	i
CC(NC(=O)c1ccncc1)c1ccc(Cl)cc1Cl (centres undefined)	0.96	i
CNC(=O)c1sc(N2N=C3/C(=C/c4ccccc4)CCCC3C2c2ccccc2)nc1C (centres undefined)	-6.1	-6.1*
CCc1ccc(-c2cc(C)no2)cc1S(=O)(=O)N1CCN(c2ccccc2)CC1	.	i
CCC(Sc1nc(C)cc(C)n1)C(=O)O (centres undefined)	6.2*	i
CC(OC(=O)c1ccc2ncsc2c1)C(=O)NC1CCCCC1C (centres undefined)	.	i
Cc1ccc(Sc2c(CO)c(-c3ccccc3)nn2C)cc1	.	i
CC1=NN(C(=O)c2csc(C)c2C)C(O)(C(F)(F)F)C1 (centres undefined)	1.9	i
Cc1ccccc1-n1nc2c(c1NC(=O)c1cc3ccccc3o1)CS(=O)(=O)C2	-7.6	-7.6*
CC1CSC(N(C(=O)c2ccc(S(C)(=O)=O)cc2)c2ccc(Cl)cc2)=N1 (centres undefined)	.	i
SMILES	KCNQ2 enhance	KCNQ2 inh
Cc1ccc(N(CC(=O)Nc2ccccc2-c2ccccc2)S(=O)(=O)c2ccccc2)c(C)c1	-7.7	-7.7*
Cc1[nH]n(-c2ccc(Cl)cc2)c(=O)c1/C=N/c1nnc(-c2ccccc2)s1	20*	i
Cc1cc(C(=O)NC2CCCN(Cc3ccc(Cl)cc3)C2)n(C)n1 (centres undefined)	.	i
Cc1ccccc1C(=O)c1cccn1CC(=O)NC(C)c1ccc2c(c1)OCCO2 (centres undefined)	4.7	i
Cc1ccc(C(=O)NC(=S)Nc2ccccc2N2CCOCC2)cc1C	-6.1	-6.1*
CCOc1ccc2[nH]c(=O)c(C(c3nnnn3Cc3ccco3)N3CCCC(C)C3)cc2c1 (centres undefined)	-6.5	-6.5*
Cc1ccc2c(c1)N(C(=O)CCC(=O)NCc1cccc(Cl)c1)CC(C)O2 (centres undefined)	-5.7	-5.7*
COc1ccc(C(=O)Nc2nc(CC(=O)NCCc3ccccc3)cs2)cc1	.	i
O=C(Nc1cccc(-n2cnnn2)c1)c1ccoc1COc1ccc(Cl)cc1	.	i
C=CCn1c(SCc2csc(C)n2)nc2sc3c(c2c1=O)CCCCC3	-8.1	-8.1*
O=C(CSc1nc(C(F)(F)F)cc(=O)[nH]1)Nc1nccs1	.	i
O=[N+]([O-])c1cccc(N/N=C/c2cc([N+](=O)[O-])ccc2O)c1	1.3	i
COCCN(C(=S)Nc1ccc(C)cc1)C(C)c1cccnc1 (centres undefined)	1.7	i
Cn1cc([N+](=O)[O-])c(C(=O)NC2CCCCCCC2)n1	.	i
COc1ccc(Cc2nc3ccc(C(=O)NCCc4cccc(C)n4)cc3o2)cc1	.	i
COc1ccc(NC(=O)Cc2c(Sc3ccccc3)c3ccccc3n2C)cc1	-6.3	-6.3*
O=C(Cc1ccc(Cl)cc1)NCC(=O)N1CCCCCC1	.	i
COc1ccc2c(c1)O[C@H](c1ccc3c(c1)OCO3)[C@@H](OC(=O)N[C@H](C)C1CCCCC1)C2=O	.	i
C=CCC1(CC=C)CCCN1C(=O)c1cc(COc2ccccc2SC)on1	.	i
